# Source: PubChem BioAssay (NCATS)
# Records with an inconclusive call do not appear. Where a call stands in place of a potency, no number is given. Activity calls are given as the source filed them. Unless noted, calls come from the whole dose curve; as a rule, active = well fitted inhibition curve with a large enough effect; inconclusive = small, poorly fitted or top-dose-only effect; inactive = flat fitted curve, though single readings scatter.
# Key:
# [1] = target: Phospholipid hydroperoxide glutathione peroxidase GPX4 (Homo sapiens) (UniProt P36969); test: Primary qHTS Assay for Inhibitors of Recombinant Selenoprotein Glutathione Peroxidase 4 (GPX4) (AID 1845192); note: nearly all actives have a fitted effect of over 65% in size; note: potency is the fitted concentration of half-maximal effect
# How it was run: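 qHTS, GR-coupled: GPX4 200 nM + cpd 30 min RT → GSH 1 mM, NADPH 0.5 mM, GR 100 nM → CHP 0.5 mM start; fluor 340/450 at t0 and t15 min; no-enzyme wells as control.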
# [2] = target: Glutathione peroxidase 1 (Homo sapiens) (UniProt P07203); test: Primary qHTS Assay for Inhibitors of Recombinant Selenoprotein Glutathione Peroxidase 1 (GPX1) (AID 1845191); note: nearly all actives have a fitted effect of over 65% in size; note: potency is the fitted concentration of half-maximal effect
# How it was run: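 GPX1 10 nM, GR 100 nM, GSH 1 mM, NADPH 0.5 mM, CHP 0.5 mM (final). 30-min cpd preincubation, RT. Ex340/Em450 read t=0, t=15 min.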
# [3] = target: Luciferin 4-monooxygenase (Photinus pyralis) (UniProt P08659); test: Biochemical firefly luciferase enzyme assay for NPC (AID 624030);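 note: purified P. pyralis luciferase at 10 nM with luciferin and ATP substrate; nearly all actives have a fitted effect of over 70% in size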
# How it was run: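 Counter-screen for direct inhibition of the luciferase enzyme by approved-drug library compounds, run at 10 nM enzyme in 50 mM Tris acetate (final). Luminescence was read within 5 min of enzyme-buffer addition and normalized to PTC124 versus DMSO (0%).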
# [4] = qHTS profiling for inhibitors of Plasmodium falciparum proliferation (AID 504749); note: nearly all actives have a fitted effect of over 60% in size; settings: P. falciparum in erythrocytes, SYBR Green DNA, 72 h, at 28.7 µM (top of the series)
# How it was run: (§1)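 Quantitative HTS: compounds pinned into medium, infected erythrocytes added (0.3% parasitemia, 2.5% hematocrit), 72 h culture at 37 C under 5% CO2. Saponin/Triton lysis with SYBR Green I, overnight RT, then fluorescence read.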
# AS120 = test: as above; settings: P. falciparum in erythrocytes, SYBR Green DNA, 72 h; series mostly up to 28.7 µM
# How it was run: as §1
# ATS189 = test: as above; settings: P. falciparum in erythrocytes, SYBR Green DNA, 72 h; series mostly up to 28.7 µM
# How it was run: as §1
# CP192 = test: as above; settings: P. falciparum in erythrocytes, SYBR Green DNA, 72 h; series mostly up to 28.7 µM
# How it was run: as §1
# CP194 = test: as above; settings: P. falciparum in erythrocytes, SYBR Green DNA, 72 h; series mostly up to 28.7 µM
# How it was run: as §1
# CP247 = test: as above; settings: P. falciparum in erythrocytes, SYBR Green DNA, 72 h; series mostly up to 28.7 µM
# How it was run: as §1
# CP262 = test: as above; settings: P. falciparum in erythrocytes, SYBR Green DNA, 72 h; series mostly up to 28.7 µM
# How it was run: as §1
# CP269 = test: as above; settings: P. falciparum in erythrocytes, SYBR Green DNA, 72 h; series mostly up to 28.7 µM
# How it was run: as §1
# CP291 = test: as above; settings: P. falciparum in erythrocytes, SYBR Green DNA, 72 h; series mostly up to 28.7 µM
# How it was run: as §1
# CP297 = test: as above; settings: P. falciparum in erythrocytes, SYBR Green DNA, 72 h; series mostly up to 28.7 µM
# How it was run: as §1
# CP315 = test: as above; settings: P. falciparum in erythrocytes, SYBR Green DNA, 72 h; series mostly up to 28.7 µM
# How it was run: as §1
# CP329 = test: as above; settings: P. falciparum in erythrocytes, SYBR Green DNA, 72 h; series mostly up to 28.7 µM
# How it was run: as §1
# CP335 = test: as above; settings: P. falciparum in erythrocytes, SYBR Green DNA, 72 h; series mostly up to 28.7 µM
# How it was run: as §1
# DIV17 = test: as above; settings: P. falciparum in erythrocytes, SYBR Green DNA, 72 h; series mostly up to 28.7 µM
# How it was run: as §1
# GB4 = test: as above; settings: P. falciparum in erythrocytes, SYBR Green DNA, 72 h; series mostly up to 28.7 µM
# How it was run: as §1
# HB3 = test: as above; settings: P. falciparum in erythrocytes, SYBR Green DNA, 72 h; series mostly up to 28.7 µM
# How it was run: as §1
# [5] = qHTS drug screen for cell cycle checkpoint inhibitors in PARPi-resistant BRCA-mutant ovarian cancer cell lines. (AID 1963452; calls by dose curve; note: potency is the fitted concentration of half-maximal effect); settings: PEO1/OlaR viability, CellTiter-Glo luminescence, 96 h; for Z-AUC: stronger effect = lower value
# How it was run: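 PEO1, PEO4 and PEO1/OlaR ovarian cancer cells, 600 per well, exposed 96 h at 37C to a dilution series. Viability read by CellTiter-Glo luminescence, normalized to DMSO and empty wells; activity summarized as Z-AUC.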
# Sequence of Glutathione peroxidase 1 (Homo sapiens) (P07203 whole entry, looked up): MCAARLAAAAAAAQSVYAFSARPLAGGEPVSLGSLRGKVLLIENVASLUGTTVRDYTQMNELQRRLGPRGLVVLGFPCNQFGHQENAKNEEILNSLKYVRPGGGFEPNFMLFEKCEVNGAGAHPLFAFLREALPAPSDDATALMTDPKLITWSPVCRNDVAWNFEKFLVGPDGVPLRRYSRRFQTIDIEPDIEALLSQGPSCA
# Sequence of Luciferin 4-monooxygenase (Photinus pyralis) (P08659 whole entry, looked up): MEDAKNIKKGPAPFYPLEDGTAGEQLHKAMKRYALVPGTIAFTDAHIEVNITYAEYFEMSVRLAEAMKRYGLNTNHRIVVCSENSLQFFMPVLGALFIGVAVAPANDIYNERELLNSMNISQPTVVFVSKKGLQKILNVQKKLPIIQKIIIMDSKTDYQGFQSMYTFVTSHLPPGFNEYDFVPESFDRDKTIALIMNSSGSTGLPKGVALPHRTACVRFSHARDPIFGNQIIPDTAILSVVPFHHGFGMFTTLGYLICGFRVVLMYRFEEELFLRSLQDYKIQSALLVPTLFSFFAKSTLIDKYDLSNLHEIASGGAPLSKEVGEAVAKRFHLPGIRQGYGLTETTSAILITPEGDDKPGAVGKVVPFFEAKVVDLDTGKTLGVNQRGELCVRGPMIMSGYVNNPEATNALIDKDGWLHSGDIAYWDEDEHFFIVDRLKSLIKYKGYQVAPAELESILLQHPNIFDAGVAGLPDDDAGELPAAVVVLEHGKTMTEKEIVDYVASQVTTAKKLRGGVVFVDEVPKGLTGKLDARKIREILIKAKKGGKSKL
# Sequence of Phospholipid hydroperoxide glutathione peroxidase GPX4 (Homo sapiens) (P36969 whole entry, looked up): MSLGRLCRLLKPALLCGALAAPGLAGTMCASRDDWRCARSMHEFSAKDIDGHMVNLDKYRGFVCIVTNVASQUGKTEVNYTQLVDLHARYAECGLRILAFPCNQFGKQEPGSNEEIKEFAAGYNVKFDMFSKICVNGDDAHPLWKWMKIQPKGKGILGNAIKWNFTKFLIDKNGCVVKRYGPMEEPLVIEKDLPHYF
smiles,measurement,setting,value
Cc1cc2nc3c(=O)[nH]c(=O)nc-3n(C[C@@H](O)[C@@H](O)[C@@H](O)COP(=O)(O)O)c2cc1C,Potency,[1],2.55 µM (active)
CC(O)C(CO)NC(=O)C1CSSCC(NC(=O)C(N)Cc2ccccc2)C(=O)NC(Cc2ccccc2)C(=O)NC(Cc2c[nH]c3ccccc23)C(=O)NC(CCCCN)C(=O)NC(C(C)O)C(=O)N1 (centres undefined),Potency,[1],12.6 µM (active)
O=c1cc(-c2cccc(O)c2)oc2c(O)c(O)ccc12,Potency,[2],inactive
N[C@@H](C(=O)N[C@@H]1C(=O)N2C(C(=O)O)=C(Cl)CC[C@H]12)c1ccccc1,Potency,[2],inactive
same,Potency,[1],inactive
OC(c1ccccc1)(c1ccccc1)C12CC[N+](CCOCc3ccccc3)(CC1)CC2,Potency,[1],inactive
CC1(C)S[C@@H]2[C@H](NC(=O)COc3ccccc3)C(=O)N2[C@H]1C(=O)O,Potency,[3],inactive
same,Potency,[2],inactive
same,"activity, negative = inhibition",[4]; parasite line A,4.88% (inactive)
same,"activity, negative = inhibition",[4]; parasite line B,4.38% (inactive)
same,Potency,AS120,inactive
same,Potency,ATS189,inactive
same,Potency,CP192,inactive
same,Potency,CP194,inactive
same,Potency,CP247,inactive
same,Potency,CP262,inactive
same,Potency,CP269,inactive
same,Potency,CP291,inactive
same,Potency,CP297,inactive
same,Potency,CP315,inactive
same,Potency,CP329,inactive
same,Potency,CP335,inactive
same,Potency,DIV17,inactive
same,Potency,GB4,inactive
same,Potency,HB3,inactive
CC(C)(O)C1CCC(Nc2ccc3ncc(-c4cccc(C(F)(F)F)c4)n3n2)CC1 (centres undefined),Potency,[2],inactive
same,Potency,[5],5.49 µM (active)
same,Z-AUC,[5]; measured here: PEO1 parental Z-AUC,-1.03
same,Z-AUC,[5]; measured here: PEO4 Z-AUC,-1.21
Cn1nnnc1SCC1=C(C(=O)O)N2C(=O)[C@H](NC(=O)C(O)c3ccccc3)C2SC1 (some centres undefined),Potency,[1],8.91 µM (active)
Cn1c(=O)cc(N2CCC[C@@H](N)C2)n(Cc2cc(F)ccc2C#N)c1=O,Potency,[1],inactive
CCCCCCCCCCCCC[N+](C)(C)Cc1ccccc1,Potency,[2],inactive
same,Potency,[1],inactive
CO/N=C(/C(=O)N[C@@H]1C(=O)N2C(C(=O)OC(C)OC(C)=O)=C(COC(N)=O)CS[C@H]12)c1ccco1 (some centres undefined),Potency,[3],inactive
same,Potency,[2],20.2 µM (active)
Nc1nc(-c2ccc(Cl)c(Cl)c2)c(-c2ccncc2)s1,Potency,[2],inactive
CC(=O)OC1CC(OC2C(O)CC(OC3C(O)CC(OC4CCC5(C)C(CCC6C5CCC5(C)C(C7=CC(=O)OC7)CCC65O)C4)OC3C)OC2C)OC(C)C1O (centres undefined),Potency,[1],inactive
NCCC[C@H](NC(=O)[C@@H]1CCCN1C(=O)[C@@H]1CSSC[C@H](N)C(=O)N[C@@H](Cc2ccc(O)cc2)C(=O)N[C@@H](Cc2ccccc2)C(=O)N[C@@H](CCC(N)=O)C(=O)N[C@@H](CC(N)=O)C(=O)N1)C(=O)NCC(N)=O,Potency,[1],25.1 µM (active)
CCN(CC)CCS(=O)(=O)[C@@H]1CCN2C(=O)c3coc(n3)CC(=O)C[C@H](O)/C=C(C)/C=C/CNC(=O)/C=C/[C@@H](C)[C@@H](C(C)C)OC(=O)[C@@H]12,Potency,[1],6.31 µM (active)
O=c1c2c(c1=O)N(CCP(=O)(O)O)CCCN2,Potency,[1],inactive
NCCCC(N)C(=O)O (centres undefined),Potency,[3],inactive
same,Potency,[2],inactive
same,Potency,[1],inactive
CC1CCC(C(C)C)C(OC(=O)c2ccccc2O)C1 (centres undefined),Potency,[3],inactive
same,Potency,[2],inactive
same,Potency,[1],inactive
same,"activity, negative = inhibition",[4]; parasite line A,-1.98% (inactive)
same,"activity, negative = inhibition",[4]; parasite line B,8.37% (inactive)
same,Potency,AS120,inactive
same,Potency,ATS189,inactive
same,Potency,CP192,inactive
same,Potency,CP194,inactive
same,Potency,CP247,inactive
same,Potency,CP262,inactive
same,Potency,CP269,inactive
same,Potency,CP291,inactive
same,Potency,CP297,inactive
same,Potency,CP315,inactive
same,Potency,CP329,inactive
same,Potency,CP335,inactive
same,Potency,DIV17,inactive
same,Potency,GB4,inactive
same,Potency,HB3,inactive
CC/C=C(\C(=O)N[C@H]1C(=O)N2C(C(=O)OCOC(=O)C(C)(C)C)=C(COC(N)=O)CS[C@H]12)c1csc(N)n1,Potency,[3],inactive
same,Potency,[2],6.26 µM (active)
CCCCCCCCN=C(N)NC(N)=NCc1ccc(Cl)c(Cl)c1,Potency,[1],inactive
N=C(N)c1ccc(OCCCOc2ccc(C(=N)N)cc2Br)c(Br)c1,Potency,[3],inactive
same,Potency,[2],inactive
same,Potency,[1],inactive
CO/N=C(/C(=O)N[C@@H]1C(=O)N2C(C(=O)O)=CCS[C@H]12)c1csc(N)n1,Potency,[3],inactive
same,Potency,[2],10.1 µM (active)
same,"activity, negative = inhibition",[4]; parasite line A,1.12% (inactive)
same,"activity, negative = inhibition",[4]; parasite line B,9.16% (inactive)
same,Potency,AS120,inactive
same,Potency,ATS189,inactive
same,Potency,CP192,inactive
same,Potency,CP194,inactive
same,Potency,CP247,inactive
same,Potency,CP262,inactive
same,Potency,CP269,inactive
same,Potency,CP291,inactive
same,Potency,CP297,inactive
same,Potency,CP315,inactive
same,Potency,CP329,inactive
same,Potency,CP335,inactive
same,Potency,DIV17,inactive
same,Potency,GB4,inactive
same,Potency,HB3,inactive
CCCCCCCCCC(=O)OCCN1CCN(CCCN2c3ccccc3Sc3ccc(C(F)(F)F)cc32)CC1,Potency,[1],inactive
